Measured values published in ChEMBL document CHEMBL4513216, “Probing the Open Global Health Chemical Diversity Library for Multistage-Active Starting Points for Next-Generation Antimalarials” (ACS Infect Dis, 2020).
Among all 69,000 compounds or so, about 8,600 (12%) showed an effect of 50% or more. The full list was thinned out, with strong results kept by preference.

test system: Plasmodium berghei; experiment: Screen against P. berghei liver stage (PbLuc), transformed with Luciferase, at 10uM; type: functional, HepG2; conditions: tested at 10 uM

Compound | INHIBITION [%]
CN(C)CC(=O)N1CCC2(CC1)COc1ccccc1S(=O)(=O)N(C)C2 | 50
COCCN(Cc1ccccn1)C(=O)CC1OCCc2ccccc21 (stereo unspecified) | 10.9
O=C(CN1CCCCC1)Nc1ncc(Br)cc1Br | 27.8
CC(c1ccccc1)n1cc2nc(N(C)C)[nH]cc-2c1=O (stereo unspecified) | 15.7
c1cncc(CN2CCC3(CCCN(c4nncs4)C3)C2)c1 (stereo unspecified) | -11.6
COCc1nc(C(=O)N2CCCC2c2cccc(C)c2)cs1 (stereo unspecified) | -23.8
C/N=C1\c2cc3cc(OC)ccc3n2CCN1Cc1ccccc1 | 83
CN(CC1Cc2ccccc2CN1C)C(=O)CSc1nccn1C (stereo unspecified) | 40.9
COCCNc1ncc(-c2onc(C)c2C)c(-c2ccco2)n1 | 31.85
OCCOc1ccc(NCc2cc(F)cc3cccnc23)cn1 | -116
CN1CCCC(C(=O)N2CCC(Oc3ncccn3)CC2)C1 (stereo unspecified) | 30.5
COc1ncccc1CNC(=O)c1c(C)oc(C)c1C | 5.1
COc1cc(NC(=O)NCC2CCCO2)cc(OC)c1OC (stereo unspecified) | 29.8
COCCC(=O)N1CCOCC(Cc2ccc3c(ccn3C)c2)C1 (stereo unspecified) | 17.475
COc1ccc(C(=O)N(C)Cc2cccc(C#N)c2)c(OC)c1OC | 50.1
CN(C)S(=O)(=O)N1CCCCCC1c1cc(-c2ccc(F)cc2)no1 (stereo unspecified) | 38.4
CC(C)(C)C(=O)N1C[C@@H]2COC[C@]2(c2nnc(C3CC3)o2)C1 | -9.54
CN(Cc1ccco1)[C@@H]1CN(C(=O)c2ccnnc2)C[C@@H]2CCCO[C@@H]21 | 18.5
CC(C)COc1cccc(-c2nc3c([nH]2)CCNC3)c1 | 41.5
CN1CCC(c2nnc3ccc(C(=O)NC4CCCC4)cn23)C1 (stereo unspecified) | -1.26
O=C(c1cccnc1)N1CCCC1c1nc(O)cc(-c2ccccn2)n1 (stereo unspecified) | 36.7
O=C(c1cocn1)N1CCC[C@]2(C[C@@H](OCC3CC3)CO2)C1 | -2.72

Compound | INHIBITION [%]
Cc1cc(C(=O)NCC2OCCc3cn(CC4CC4)nc32)c(C)[nH]1 (stereo unspecified) | 26.5
O=C(O)CSc1nnc(-c2ccn[nH]2)n1-c1ccccc1C(F)(F)F | 27.4
Cc1ccccc1CN(CCN(C)C)Cc1ccc(C(=O)O)cc1 | -4.37
O=C(NCC1CC1)C1=NOC2(CCN(S(=O)(=O)c3ccc(F)cc3)C2)C1 (stereo unspecified) | -19.1
c1nc(CCC2CCCN2)cc(N2CCCCCC2)n1 (stereo unspecified) | 5.11
COc1nccnc1-c1cc(NC2CCCC2)nc2[nH]ccc12 | 60
COCCn1cncc1CN1CCCC(C)(c2ccccc2)C1 (stereo unspecified) | 30.1
COc1ccc(Cl)cc1NCc1cc(C)on1 | 11.783
CCOC(=O)CCCNC(=O)CN1CCN(c2ncccn2)CC1 | 1.81
CC(C)c1nnc2ccc(N3CCC(C(=O)O)CC3)nn12 | -9.3
COc1cc(Cc2nc3c([nH]2)CC(C)(C)CNC3=O)cc(OC)c1 | 59.4
CN1C(=O)CC(c2cnn(C)c2)C12CCN(CC1CCOCC1)CC2 (stereo unspecified) | -9.74
O=C(C1CCC1)N1CCO[C@H]2[C@H](OCCCn3cccn3)CC[C@@H]21 | -47.8
CCS(=O)(=O)N1CCC2(CCN(CC(=O)N(C)C)C2=O)CC1 | 37.1
COc1ccc(-n2cccn2)c(CN2CCC3(CCNCC3)C2)c1 | 53
CN1CCN(c2ncc3c(c2C(=O)O)CCN(C2CCOC2)C3)CC1 (stereo unspecified) | 58.5
COC(=O)c1sc(C(F)(F)F)cc1OC | 43.2
Cc1nc[nH]c1-c1nccn1CCN1CCOC1=O | 55.5
CCn1nc(C)c(CNC(=O)c2nnc3ccc(Cl)cc3n2)c1C | 73.1
COc1coc(C(=O)Nc2ccncc2)cc1=O | 14.3
CCn1nc(C)cc1C(=O)N1CCC(Nc2ccc(C)nn2)CC1 | 57.7
CS(=O)(=O)N1CCO[C@@H]2CCN(C(=O)c3cccs3)CC[C@H]21 | 31.9

Compound | INHIBITION [%]
CC(C)Nc1nc(N2CCCC2)nc2c1CN(C)CC2 | 22.4
Cc1ccc(CSc2nc(N)cc(NCCC(=O)N3CCCC3)n2)cc1 | 36.6
COc1ccc(CC(C)(O)CNC(=O)Cc2cccs2)cc1 (stereo unspecified) | 40.7
CCc1noc(CN2CCC(C(=O)Nc3cnn(CC)c3)CC2)n1 | 5.9
N#Cc1nccnc1NC1CCN(c2ccccc2OC(F)F)C1 (stereo unspecified) | 36.5
CC(C)N1CCc2c(c(COc3cncnc3)nn2CC2CC2)C1 | 2.4
Cc1nc(C)n(CC2CCCN(CCOc3cccc(F)c3)C2)n1 (stereo unspecified) | 48.4
CC(=O)N1CCC(c2nc3ccc(C)cn3n2)CC1 | 1.7
CNC(=O)C1Cn2ccnc2C2(CCN(Cc3ccncc3)CC2)O1 (stereo unspecified) | 36.9
CN(Cc1ccccc1NCc1cscn1)C(=O)c1cccs1 | 20.6
CN1CCC2(CC1)CN(CC1CC1)CC21CCNC1=O (stereo unspecified) | 22.3
Cc1nnc(C2CCN(C(=O)c3ccc4[nH]ccc4c3)CC2)s1 | -5.64
Cn1cc(-c2cnc(N3CCOCC3)nc2)cc1C(=O)N1CCCC1 | -50.9
CSCCC(NC(=O)c1ccc2ccccc2n1)C(=O)N(C)C (stereo unspecified) | 60.8
COc1ccc(C(C)Nc2ncc(C(N)=O)cc2Cl)cc1OC (stereo unspecified) | -59.5
COCC1CC2(CCN(Cc3cnn(C)c3)CC2)CN1c1ncccn1 (stereo unspecified) | 18.5
CN1CCC(Cc2cnc3ccccc3c2)C1 (stereo unspecified) | 45.2
COc1cccc(CNc2nc(C)cc(C)n2)c1OC | -11.7
Cn1cc(C(=O)NC(Cn2cccn2)C(C)(C)C)cn1 (stereo unspecified) | 35.2
Cc1ccc(CN(C)C(=O)CN2CC(n3cccn3)C2)o1 | 28.4
Nc1cc2c(nn1)CCN(C(=O)C1CCc3ccccc31)C2 (stereo unspecified) | 17.4
COc1cc(C)nc(N2CCN(C(=O)CN(C)C3CC3)CC2)n1 | -3.18

Compound | INHIBITION [%]
CC(=O)NCCNC(=O)c1sccc1Br | 28.5
N#Cc1c(N)nc2c(c1-c1cnc(N3CCCC3)nc1)COCC2 | -10.7
O=C(c1ccc(Cn2ccccc2=O)o1)N1CCSCC1 | 20.45
CNc1ncc(CN(C)c2nccc(CCC(F)(F)F)n2)cn1 | 43.1
Cn1cc(CN2C[C@H]3CCC[C@@H](CNc4ncccn4)[C@H]3C2)cn1 | 31.2
O=C(N1CCOCC1)N1CCc2ncnc(NC3CCC3)c2CC1 | -2.35
CC(C)(C)n1ncc2c1CCCC2NCc1ccsc1 (stereo unspecified) | 50.1
CC(CN1CCOCC1)NC(=O)N1CCCC1 (stereo unspecified) | -15
CC(C)NC(=O)C1CN(C(=O)Cc2ccccc2)CC12CCOCC2 (stereo unspecified) | 53.4
CCn1c(CN(C)C(=O)c2ccc(O)nc2)nc2ccccc21 | -82.4
CCn1cc(NC(=O)NCc2ccc3c(c2)OCO3)cn1 | -25.9
N#Cc1cccc(Cl)c1NC1CCN(CC(N)=O)CC1 | 13.2
Cc1nn(C)c(N2CCOCC2)c1CNC(C)c1cccs1 (stereo unspecified) | 16.9
O=C(O)[C@]12CCCN(Cc3ccsc3)C[C@H]1CN(c1ccccn1)C2 | 1.48
CSc1nc(N)c2c(n1)N=C1COC(=O)C1C2c1cccc(O)c1 (stereo unspecified) | 25.1
CC(CN(C)Cc1cccc(-n2cccn2)c1)C(F)(F)F (stereo unspecified) | 17.735
Cc1cnc2n1CCN(C)C21CCN(C(=O)CC(C)C)CC1 | 0.547
O=C(O)COc1ccc(Cl)cc1CN1CCC2(CCOCC2)CC1 | 64.5
CC(C)c1nc(CN(C)C2CCN(Cc3nnc(C4CC4)o3)C2)no1 (stereo unspecified) | -25.9
Cn1cnnc1C1CCN(C(=O)c2cc(-c3ccccc3)on2)CC1 | 51
O=S1(=O)NCC2(CCCN(Cc3cccnc3)C2)Oc2ncccc21 (stereo unspecified) | 40.8
CN(Cc1cc(=O)c(O)co1)C1CCCN(c2ccccc2)C1 (stereo unspecified) | 7.93

Compound | INHIBITION [%]
Cc1ccsc1C(=O)N1Cc2ccccc2C2(CCN(C)CC2)C1 | 53.5
CC(CNS(C)(=O)=O)Oc1cccc(Cl)c1 (stereo unspecified) | 23.8
CCN(CCS(=O)(=O)c1ccc(Cl)cc1)Cc1ccc(OC)c(OC)c1 | 70.5
CCS(=O)(=O)c1ccc(N2CCC(N)CC2)cc1 | 12.2
O=C(C1CC1)N1CCC(c2nc(O)c3c(n2)CCN(C2CCCC2)C3)C1 (stereo unspecified) | 22.7
CCc1c(C)nc(N)nc1N1CCCC(c2nc(CCOC)no2)C1 (stereo unspecified) | 68.6
CNC(=O)c1cn[nH]c1C1(C)CCCN(Cc2ccccc2OC)C1 (stereo unspecified) | 72.5
CC1Cc2ccccc2N1C(=O)Cn1nc(-c2cccs2)ccc1=O (stereo unspecified) | 44.3
Cn1nccc1-c1cccc(CC2CCN(S(C)(=O)=O)C2)n1 (stereo unspecified) | 12.905
Cc1ccc(NC(=O)c2ncc(C(N)=O)cc2Cl)cc1F | -10.8
COc1ccc(C2CCCN2C(=O)c2ccnc(NC3CC3)c2)cc1 (stereo unspecified) | -59.3
Cc1cnccc1-c1cnn(CCNC(=O)c2ccncc2)c1C1CC1 | 48
COc1c(C2CCCN2CC(=O)N2CCCCC2)c(C)nn1C (stereo unspecified) | 8.12
O=C1[C@H]2CN(CC3CCOCC3)C[C@H]2CN1Cc1cccc(F)c1 | -53.6
CCOCCCOC(=O)c1ccc2c(c1)[nH]c(=O)n2C | -5.47
CCn1cnnc1C1CCN(C(=O)COCCc2ccccc2)CC1 | 32
CC1CN(C(=O)c2ccnc(-n3cncn3)c2)c2ccccc2S1 (stereo unspecified) | -40.7
Clc1cccc(C(CNCc2ccccn2)N2CCOCC2)c1 (stereo unspecified) | 53.9
